Source: PubChem BioAssay AID1645859 (Buhrlage Lab, Dana-Farber Cancer Institute and Novartis …, 2021)
Hit rate of the full screen: of about 47,000 compounds, about 95 (0.2%) were called active. Rule as the data show it: active = inhibition above about 30%; inactive = the rest. What follows is part of a selection rich in actives, with near analogues and random picks from the rest.

molecular target: Ubiquitin carboxyl-terminal hydrolase isozyme L1 (Homo sapiens) (UniProt P09936); assay: inhibitors of human UCHL1 deubiquitinase (AID 1645859); settings: purified UCHL1, Ub-rhodamine cleavage fluorescence; at 20 µM; active compounds read high
Sequence (P09936 whole entry, looked up): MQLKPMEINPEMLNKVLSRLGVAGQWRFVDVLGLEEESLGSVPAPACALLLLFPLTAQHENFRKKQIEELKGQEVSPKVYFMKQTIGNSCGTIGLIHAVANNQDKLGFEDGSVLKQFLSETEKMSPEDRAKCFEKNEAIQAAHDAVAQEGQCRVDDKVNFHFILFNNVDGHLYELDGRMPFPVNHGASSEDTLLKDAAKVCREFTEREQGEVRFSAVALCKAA

inhibition, inactive:
O=C(C1=Cc2ccccc2OC1)N1CCN(c2ccccc2)CC1 0.226%
COCC(=O)N1CCN2C[C@H]1C(=O)NC[C@H]1O[C@@H](CC(=O)N[C@H]3C[C@@H](C2=O)N(Cc2ccc(OC(F)(F)F)cc2)C3)[C@H](O)[C@@H]1O -6.2%
O=C(Nc1ccc2c(c1)CCC2)N1CCc2c(nc(-c3ccccc3)[nH]c2=O)C1 -2.41%
Cc1c(NC(=O)c2ccc(C(C)(C)C)cc2)c(-n2cnnc2)nn1C -0.768%
CC(C(=O)Nc1ccccc1F)C1CCN(C(=O)Nc2ccccc2)CC1 (stereo unspecified) 0.962%
c1cc(N2CCCCCC2)ncc1-c1noc(CN2CCCC2)n1 0.394%
CN(C)S(=O)(=O)N1C[C@H](OCc2ccccn2)[C@H]2OCCC[C@H]21 -1.03%
CC(=O)OC(C)[C@]12C=C(C)[C@H]3[C@H](C)[C@@H](O[C@H]4CC[C@@H](O)[C@@H](C)O4)C4=CC(=O)C=C(N1C(=O)[C@@](C)(O)C2=O)[C@]43O (stereo partly specified) -4.12%
COc1ccc(C2c3cccn3CCN2C(=O)Nc2cccs2)cc1 (stereo unspecified) -66.3%
CCOC(=O)c1noc2ncnc(Nc3ccc4c(c3)OCCO4)c12 2.47%
O=C(c1noc2ccc(S(=O)(=O)N3CCCC3)cc12)N1CCCC1 0.984%
O=C(NC1CC1)c1nc(-c2ccc(-n3cccc3)cc2)no1 1.38%
Cc1nnc2ccc(-c3ccc(NC(=O)c4ccc(Br)o4)cc3)nn12 7.55%
O=C(CN1C(=O)C2CCCC2=Nc2ccccc21)Nc1ccc(F)cc1F (stereo unspecified) 2.04%
CC(=O)NCc1nc(-c2ccc3c(c2)nc(C)c(=O)n3C2CCCC2)no1 -31.3%
COCCC(=O)N1CCC2(C/C=C/Cc3ccccc3OCC(=O)NCCNC2=O)CC1 3.12%
O=C(Cn1cnc(S(=O)(=O)N2CCOCC2)c1)Nc1cccc(Cl)c1 2.46%
CO[C@H]1C[C@@H]2CC[C@@H](C)[C@@](O)(O2)C(=O)C(=O)N2CCCC[C@H]2C(=O)O[C@H]([C@H](C)C[C@@H]2CC[C@@H](O)[C@H](OC)C2)CC(=O)[C@H](C)/C=C(\C)[C@@H](O)[C@@H](OC)C(=O)[C@H](C)C[C@H](C)/C=C/C=CC=C1C 6.78%
O=C(Cc1ccccc1)Nc1ccc(-c2nc3cnccc3o2)c(O)c1 0.256%
CC1CCN(C(=O)Cn2c(=O)n(Cc3ccccc3)c(=O)c3cc(Cl)ccc32)CC1 3.62%
Cc1cc(C)c(NC(=O)CCN2C(=O)c3cccnc3Sc3ccccc32)c(C)c1 -0.793%
COCC(=O)N1CCCC2(COCCN(CCN(C)C)C2)C1 (stereo unspecified) 0.844%
COC(=O)C(C(C)C)N1CCc2c(C)nc3cc(C#N)nn3c21 (stereo unspecified) -5.64%
Cc1ccc(C(=O)N2CCN3Cc4ccccc4N(C)CC3C2)cc1 (stereo unspecified) -155%
CCc1cccc(NS(=O)(=O)c2ccc3c(c2)C(C)(C)C(=O)N3)c1 4.05%
Cc1nc(N2CCOCC2)ncc1-c1cc(=O)[nH]c(N2CCC(Cc3ccccc3)CC2)n1 5.31%
CC1(C)CC(=O)N(CC(=O)N2CCCCC2)c2ccccc2S1(=O)=O 0.351%
CC(C)[C@H](NC(=O)[C@@H]1Cc2c([nH]c3ccccc23)C2c3ccccc3C(=O)N21)C(=O)NCCc1ccccc1 (stereo partly specified) 0.101%
O=C(CCc1ccncc1)N(Cc1ccc2c(c1)OCO2)C1CCCCC1 -0.303%
COc1ccc(NC(=O)c2cnc(N3CCCC3)nc2C)cc1OC 2.41%
CCN1CCN(c2ncc(C(=O)Nc3ccc(F)cc3)c(C)n2)CC1 -0.515%
O=C(NC1CCOCC1)N[C@H]1C[C@H]2CN(Cc3ccccc3)Cc3ccccc3CN2C1 1.49%
CC(C)c1ccc(C2CC(=O)c3cn[nH]c3C2)cc1 (stereo unspecified) 0.362%
Cc1cc(C)c2c(C)c(C(=O)NCc3csc(C)n3)oc2c1 -0.0316%
O=C(COc1cccc2ccc(N3CCC(Cc4ccccc4)CC3)nc12)NCc1ccc(F)cc1 2.33%
Cc1cc(N(C)C)nc(N2CCN(S(=O)(=O)c3ccc(-c4ccccc4)cc3)CC2)n1 1.74%
CN(C(=O)CC(NC(=O)c1ccccc1)(c1ccccc1)c1ccccc1)c1ccccc1 1.79%
Cc1ccc(NC(=O)N2CCSc3ccccc32)cc1 -0.231%
COc1ccc(NC(=O)C2=C(C)Nc3ncnn3C2c2cccc(OCc3ccc(F)cc3)c2)c(OC)c1 (stereo unspecified) 4.6%
COc1ccc(NC(=O)c2cccn3c(-c4ccc(F)cc4)nnc23)c(OC)c1 -7.15%
Cn1cc2nc(SCC(=O)NCc3ccc(Cl)cc3)n(CC3CC3)c(=O)c2n1 -3.8%
COc1cc(C2CC(=O)Nc3cc4c(cc32)OCO4)ccc1O (stereo unspecified) -1.12%
N#Cc1cnc2ccccc2c1N1CCC(C(=O)N2CCCCC2)CC1 -2%
CSc1ncnc2c1sc1nc(-c3ccccc3)c3c(c12)CC(C)(C)OC3 2.83%
COc1ccc(OC)c(NC(=O)[C@H]2C[C@H](C)N[C@]23C(=O)Nc2c(Cl)cc(C)cc23)c1 -6.13%
CC(C)c1cc(N2CCCCC2)nc(-c2ccccn2)n1 -3.77%
O=C1CN2CC(c3ccccc3S2(=O)=O)N1Cc1ccccc1 (stereo unspecified) -1.24%
COc1cccc(C(=O)NC2CC(=O)N(c3ccc(F)cc3)C2)c1OC (stereo unspecified) 0.016%
Cc1nc(Nc2ccccn2)cc(C2CCCN2Cc2ncc[nH]2)n1 (stereo unspecified) -2.35%
Cc1nc(-c2csc(S(=O)(=O)NC3CC3)c2)no1 -2.36%
O=C1OCC2=C1C(c1ccccc1)CC(=O)N2c1cccc(F)c1 (stereo unspecified) -0.0471%
O=C(C1CCN(c2nc3cccnc3s2)CC1)N1CCN(c2ncccn2)CC1 5.79%
CNC(=O)C1(C)CN(C(=O)c2ccc3ncccc3c2)CCO1 (stereo unspecified) -0.883%
Cc1cnn(CC2CCCCN2C(=O)Cc2c(C)noc2Cl)c1 (stereo unspecified) 0.232%
Oc1cccc2nc3c(O)cccc3nc12 28.5%
O=C(Cn1c(=O)n(Cc2cccs2)c(=O)c2cc(Cl)ccc21)NCC1CCCO1 (stereo unspecified) 0.727%
Cc1nc(N(C)Cc2ccccc2)c2c3c(sc2n1)CCCC3 -6.54%
COCCn1ccc2nc(C)c(C(=O)N3CCN(c4cc(C)ccc4C)CC3)cc2c1=O 1.94%
O=C(Cn1cnc(S(=O)(=O)N2CCc3ccccc32)c1)Nc1ccc2c(c1)OCO2 -7.24%
CCOC(=O)C(Cc1ccccc1)NC(=O)CCC(=O)c1ccc(OC)cc1 (stereo unspecified) 1.4%
FC(F)(F)c1ccc(-c2nnc(SCCOc3ccccc3)o2)cc1 11.1%
